# Source: paper PMC7862700, “An all-to-all approach to the identification of sequence-specific readers for epigenetic DNA modifications on cytosine”
# What was measured:
# Experiment in all cases: DAPPL (digital affinity profiling via proximity ligation, sequencing); 10 mM Tris-HCl pH 7.5, 50 mM NaCl, 1 mM DTT, 4% glycerol, room temperature, 30 min; GST-TFs on glutathione beads, 16-mer random dsDNA library, 0.1% formaldehyde crosslink after washing; high values mean tight binding
# [1] = molecular target: T1, FLI1 (Homo sapiens, UniProt Q01543 1-452); details: protein: recombinant; tags: N-terminal GST; dsDNA, one strand shown
# T1 sequence: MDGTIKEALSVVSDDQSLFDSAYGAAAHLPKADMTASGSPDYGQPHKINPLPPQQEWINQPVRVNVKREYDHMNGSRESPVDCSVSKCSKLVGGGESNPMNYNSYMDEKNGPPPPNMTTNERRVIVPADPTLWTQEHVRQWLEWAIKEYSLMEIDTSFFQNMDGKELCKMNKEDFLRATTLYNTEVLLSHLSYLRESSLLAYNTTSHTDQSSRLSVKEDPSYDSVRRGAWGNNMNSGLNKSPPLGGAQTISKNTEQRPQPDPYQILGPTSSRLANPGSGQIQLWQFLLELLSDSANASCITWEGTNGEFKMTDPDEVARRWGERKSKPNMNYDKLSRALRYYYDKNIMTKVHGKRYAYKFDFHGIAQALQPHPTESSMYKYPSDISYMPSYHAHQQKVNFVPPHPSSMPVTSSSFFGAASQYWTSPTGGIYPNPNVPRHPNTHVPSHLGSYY
# In short: (§1)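 Binding signal is defined as a hexamer's read frequency for one factor over its frequency for the tag-only sample. To obtain reads, GST-fused human transcription factors were expressed in yeast, captured on glutathione beads, barcoded with DNA and pooled with that sample. Pools met 200 nmole of a 16-mer random double-stranded DNA library in Tris/NaCl/DTT/glycerol buffer for 30 min at room temperature before washing, 0.1% formaldehyde crosslinking, proximity ligation (BsaI/T4 ligase, 1 h, 37 °C), PCR and Illumina NextSeq500 sequencing.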
# [2] = molecular target: T2, ELK1 (Homo sapiens, UniProt P19419 1-428); details: protein: recombinant; tags: N-terminal GST; dsDNA, one strand shown
# T2 sequence: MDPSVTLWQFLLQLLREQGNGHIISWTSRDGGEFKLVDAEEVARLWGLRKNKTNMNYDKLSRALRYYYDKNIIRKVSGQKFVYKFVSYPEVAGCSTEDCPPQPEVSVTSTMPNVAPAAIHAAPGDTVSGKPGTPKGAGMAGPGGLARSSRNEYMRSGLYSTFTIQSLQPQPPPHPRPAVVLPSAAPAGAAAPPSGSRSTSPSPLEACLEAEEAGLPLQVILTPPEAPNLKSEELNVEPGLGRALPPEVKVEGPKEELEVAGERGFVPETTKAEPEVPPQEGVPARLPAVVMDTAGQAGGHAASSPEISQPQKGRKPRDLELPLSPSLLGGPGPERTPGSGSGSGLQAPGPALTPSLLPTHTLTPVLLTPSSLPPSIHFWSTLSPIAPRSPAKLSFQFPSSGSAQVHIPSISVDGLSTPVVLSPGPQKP
# In short: as §1
# [3] = molecular target: T3, GABPA (Homo sapiens, UniProt Q06546 1-454); details: protein: recombinant; tags: N-terminal GST; dsDNA, one strand shown
# T3 sequence: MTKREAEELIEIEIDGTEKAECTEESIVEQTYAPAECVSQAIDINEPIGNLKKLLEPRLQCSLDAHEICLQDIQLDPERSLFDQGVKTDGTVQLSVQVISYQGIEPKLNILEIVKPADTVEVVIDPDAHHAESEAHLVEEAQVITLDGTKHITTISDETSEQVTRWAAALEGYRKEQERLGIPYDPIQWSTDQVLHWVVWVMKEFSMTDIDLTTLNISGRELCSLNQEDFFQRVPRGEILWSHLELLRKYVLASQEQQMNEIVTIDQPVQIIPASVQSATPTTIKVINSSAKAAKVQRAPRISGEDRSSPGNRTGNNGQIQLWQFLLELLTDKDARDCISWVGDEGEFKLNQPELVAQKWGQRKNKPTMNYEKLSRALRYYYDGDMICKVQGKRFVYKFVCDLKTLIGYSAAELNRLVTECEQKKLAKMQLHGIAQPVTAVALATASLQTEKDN
# In short: as §1
# [4] = molecular target: T4, ERG (Homo sapiens, UniProt P11308 1-479); details: protein: recombinant; tags: N-terminal GST; dsDNA, one strand shown
# T4 sequence: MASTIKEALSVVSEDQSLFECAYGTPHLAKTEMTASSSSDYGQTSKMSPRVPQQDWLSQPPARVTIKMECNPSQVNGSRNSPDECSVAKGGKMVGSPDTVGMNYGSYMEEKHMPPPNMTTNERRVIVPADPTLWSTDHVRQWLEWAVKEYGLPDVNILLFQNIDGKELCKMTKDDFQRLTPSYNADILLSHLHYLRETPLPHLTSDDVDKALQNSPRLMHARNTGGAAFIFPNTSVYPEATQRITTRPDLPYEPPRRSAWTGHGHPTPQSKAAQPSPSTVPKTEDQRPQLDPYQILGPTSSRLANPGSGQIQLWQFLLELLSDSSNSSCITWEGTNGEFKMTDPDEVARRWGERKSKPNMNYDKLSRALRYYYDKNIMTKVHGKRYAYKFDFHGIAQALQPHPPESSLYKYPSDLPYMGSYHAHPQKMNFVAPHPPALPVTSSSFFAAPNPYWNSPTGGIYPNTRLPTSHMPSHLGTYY
# In short: as §1
# [5] = molecular target: ELF1 (Homo sapiens, UniProt P32519 1-619); details: protein: recombinant; tags: N-terminal GST; dsDNA, one strand shown
# In short: as §1
# [6] = molecular target: T5, EHF (Homo sapiens, UniProt Q9NZC4 1-300); details: protein: recombinant; tags: N-terminal GST; dsDNA, one strand shown
# T5 sequence: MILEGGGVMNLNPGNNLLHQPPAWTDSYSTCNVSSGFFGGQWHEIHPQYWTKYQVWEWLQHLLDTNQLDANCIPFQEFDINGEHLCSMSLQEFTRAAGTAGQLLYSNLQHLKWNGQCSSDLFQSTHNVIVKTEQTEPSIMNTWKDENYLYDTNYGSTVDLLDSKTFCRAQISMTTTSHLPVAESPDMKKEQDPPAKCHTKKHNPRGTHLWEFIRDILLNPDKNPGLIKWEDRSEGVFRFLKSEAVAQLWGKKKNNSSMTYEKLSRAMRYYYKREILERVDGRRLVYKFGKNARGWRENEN
# In short: as §1
# [7] = molecular target: SPI1 (Homo sapiens, UniProt P17947 1-270); details: protein: recombinant; tags: N-terminal GST; dsDNA, one strand shown
# In short: as §1
# [8] = molecular target: SPIB (Homo sapiens, UniProt Q01892 1-262); details: protein: recombinant; tags: N-terminal GST; dsDNA, one strand shown
# In short: as §1
# [9] = molecular target: T6, ELK3 (Homo sapiens, UniProt P41970 1-407); details: protein: recombinant; tags: N-terminal GST; dsDNA, one strand shown
# T6 sequence: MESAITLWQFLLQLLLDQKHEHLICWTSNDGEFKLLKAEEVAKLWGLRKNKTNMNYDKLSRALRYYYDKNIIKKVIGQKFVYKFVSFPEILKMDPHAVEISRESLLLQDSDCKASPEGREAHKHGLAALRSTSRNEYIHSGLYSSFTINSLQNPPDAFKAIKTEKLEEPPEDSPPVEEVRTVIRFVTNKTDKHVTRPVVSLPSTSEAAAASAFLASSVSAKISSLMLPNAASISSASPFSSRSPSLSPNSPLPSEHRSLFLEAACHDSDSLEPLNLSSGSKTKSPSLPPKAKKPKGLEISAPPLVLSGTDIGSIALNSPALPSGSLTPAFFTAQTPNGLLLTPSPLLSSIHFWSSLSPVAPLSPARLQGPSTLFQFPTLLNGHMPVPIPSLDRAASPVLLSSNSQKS
# In short: as §1
# [10] = molecular target: T7, FEV (Homo sapiens, UniProt Q99581 1-238); details: protein: recombinant; tags: N-terminal GST; dsDNA, one strand shown
# T7 sequence: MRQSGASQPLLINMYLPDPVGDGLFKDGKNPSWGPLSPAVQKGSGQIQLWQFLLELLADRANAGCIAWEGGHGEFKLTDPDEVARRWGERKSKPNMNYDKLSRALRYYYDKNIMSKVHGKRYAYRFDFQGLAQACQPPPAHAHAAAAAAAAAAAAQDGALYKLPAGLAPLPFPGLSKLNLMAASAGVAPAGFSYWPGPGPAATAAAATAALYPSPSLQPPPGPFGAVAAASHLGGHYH
# In short: as §1
# [11] = molecular target: ETV5 (Homo sapiens, UniProt P41161 1-510); details: protein: recombinant; tags: N-terminal GST; dsDNA, one strand shown
# In short: as §1
# [12] = molecular target: HSF1 (Homo sapiens, UniProt Q00613 1-529); details: protein: recombinant; tags: N-terminal GST; chain copies: 3; dsDNA, one strand shown
# In short: as §1
# [13] = molecular target: T8, SPIC (Homo sapiens, UniProt Q8N5J4 1-248); details: protein: recombinant; tags: N-terminal GST; dsDNA, one strand shown
# T8 sequence: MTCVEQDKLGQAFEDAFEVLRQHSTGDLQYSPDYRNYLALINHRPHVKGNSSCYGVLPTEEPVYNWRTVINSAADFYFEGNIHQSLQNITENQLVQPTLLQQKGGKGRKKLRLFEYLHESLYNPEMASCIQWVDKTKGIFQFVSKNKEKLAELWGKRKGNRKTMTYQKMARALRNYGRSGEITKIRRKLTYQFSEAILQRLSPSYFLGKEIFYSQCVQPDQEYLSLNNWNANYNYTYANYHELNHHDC
# In short: as §1
# [14] = molecular target: ELF4 (Homo sapiens, UniProt Q99607 1-663); details: protein: recombinant; tags: N-terminal GST; dsDNA, one strand shown
# In short: as §1
# [15] = molecular target: T9, ELK4 (Homo sapiens, UniProt P28324-2 1-405); details: protein: recombinant; tags: N-terminal GST; dsDNA, one strand shown
# T9 sequence: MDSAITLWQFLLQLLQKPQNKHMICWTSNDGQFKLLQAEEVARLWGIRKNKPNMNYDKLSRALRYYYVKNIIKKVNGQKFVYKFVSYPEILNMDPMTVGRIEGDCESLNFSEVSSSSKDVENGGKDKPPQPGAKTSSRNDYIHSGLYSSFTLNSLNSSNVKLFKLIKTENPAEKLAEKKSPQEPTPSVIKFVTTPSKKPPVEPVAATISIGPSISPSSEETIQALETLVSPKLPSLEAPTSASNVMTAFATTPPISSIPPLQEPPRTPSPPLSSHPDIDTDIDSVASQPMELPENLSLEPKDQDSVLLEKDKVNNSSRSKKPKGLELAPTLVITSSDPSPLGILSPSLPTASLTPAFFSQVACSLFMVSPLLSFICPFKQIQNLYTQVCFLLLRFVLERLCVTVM
# In short: as §1
# [16] = molecular target: T10, ETV2 (Homo sapiens, UniProt O00321 1-342); details: protein: recombinant; tags: N-terminal GST; dsDNA, one strand shown
# T10 sequence: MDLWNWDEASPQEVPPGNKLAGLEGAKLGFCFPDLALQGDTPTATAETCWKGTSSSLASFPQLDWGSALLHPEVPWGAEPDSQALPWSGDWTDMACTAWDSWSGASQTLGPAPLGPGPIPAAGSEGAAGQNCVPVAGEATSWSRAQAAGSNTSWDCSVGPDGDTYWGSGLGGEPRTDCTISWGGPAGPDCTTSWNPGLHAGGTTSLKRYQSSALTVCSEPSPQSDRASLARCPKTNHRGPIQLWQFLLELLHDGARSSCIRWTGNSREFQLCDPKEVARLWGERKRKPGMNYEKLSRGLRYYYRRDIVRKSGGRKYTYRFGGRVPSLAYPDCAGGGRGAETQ
# In short: as §1
# [17] = molecular target: T11, ELF3 (Homo sapiens, UniProt P78545 1-371); details: protein: recombinant; tags: N-terminal GST; dsDNA, one strand shown
# T11 sequence: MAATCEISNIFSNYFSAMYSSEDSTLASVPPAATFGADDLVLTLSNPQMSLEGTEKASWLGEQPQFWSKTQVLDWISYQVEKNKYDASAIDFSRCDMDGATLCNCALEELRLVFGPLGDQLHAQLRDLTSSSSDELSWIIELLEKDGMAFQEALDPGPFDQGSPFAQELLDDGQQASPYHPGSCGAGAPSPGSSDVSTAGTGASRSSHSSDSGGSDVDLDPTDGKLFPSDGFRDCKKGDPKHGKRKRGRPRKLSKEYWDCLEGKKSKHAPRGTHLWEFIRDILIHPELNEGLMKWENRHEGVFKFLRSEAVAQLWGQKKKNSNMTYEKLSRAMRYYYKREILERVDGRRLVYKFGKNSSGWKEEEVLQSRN
# In short: as §1
# [18] = molecular target: CRX (Homo sapiens, UniProt O43186 1-299); details: protein: recombinant; tags: N-terminal GST; dsDNA, one strand shown
# In short: as §1
# [19] = molecular target: ETV1 (Homo sapiens, UniProt P50549 1-477); details: protein: recombinant; tags: N-terminal GST; dsDNA, one strand shown
# In short: as §1
# Sequence of CRX (O43186 whole entry): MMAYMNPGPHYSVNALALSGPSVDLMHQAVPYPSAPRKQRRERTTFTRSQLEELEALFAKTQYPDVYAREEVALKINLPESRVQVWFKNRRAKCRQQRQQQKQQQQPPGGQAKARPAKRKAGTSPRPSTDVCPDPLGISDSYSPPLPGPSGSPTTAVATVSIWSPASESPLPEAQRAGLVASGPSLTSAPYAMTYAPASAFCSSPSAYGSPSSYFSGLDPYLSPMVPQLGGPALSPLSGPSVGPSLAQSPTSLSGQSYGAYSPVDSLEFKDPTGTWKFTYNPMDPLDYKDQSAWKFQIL
# Sequence of SPIB (Q01892 whole entry): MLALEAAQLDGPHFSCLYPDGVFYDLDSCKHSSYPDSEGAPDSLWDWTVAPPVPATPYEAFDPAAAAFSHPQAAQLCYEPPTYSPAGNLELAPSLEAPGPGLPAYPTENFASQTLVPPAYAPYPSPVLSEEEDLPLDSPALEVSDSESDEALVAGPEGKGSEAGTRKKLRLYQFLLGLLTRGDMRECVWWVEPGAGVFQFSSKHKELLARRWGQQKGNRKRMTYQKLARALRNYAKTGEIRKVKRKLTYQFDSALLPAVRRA
# Sequence of ELF4 (Q99607 whole entry): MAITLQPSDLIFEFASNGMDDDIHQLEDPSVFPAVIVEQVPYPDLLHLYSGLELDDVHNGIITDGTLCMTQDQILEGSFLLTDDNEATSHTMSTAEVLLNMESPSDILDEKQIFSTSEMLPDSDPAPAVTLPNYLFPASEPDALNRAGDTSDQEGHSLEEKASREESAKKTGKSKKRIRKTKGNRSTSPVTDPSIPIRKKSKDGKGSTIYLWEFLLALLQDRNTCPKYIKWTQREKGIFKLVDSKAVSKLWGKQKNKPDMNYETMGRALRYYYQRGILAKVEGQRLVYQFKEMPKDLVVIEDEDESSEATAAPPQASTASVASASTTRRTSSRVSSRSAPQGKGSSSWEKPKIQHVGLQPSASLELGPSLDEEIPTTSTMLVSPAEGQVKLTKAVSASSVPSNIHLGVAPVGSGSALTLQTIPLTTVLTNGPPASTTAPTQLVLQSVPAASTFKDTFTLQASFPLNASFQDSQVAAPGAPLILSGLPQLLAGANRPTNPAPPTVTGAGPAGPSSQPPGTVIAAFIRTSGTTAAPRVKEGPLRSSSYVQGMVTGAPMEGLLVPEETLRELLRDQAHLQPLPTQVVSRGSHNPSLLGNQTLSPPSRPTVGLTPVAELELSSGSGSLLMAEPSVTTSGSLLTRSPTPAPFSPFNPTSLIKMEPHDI
# Sequence of HSF1 (Q00613 whole entry): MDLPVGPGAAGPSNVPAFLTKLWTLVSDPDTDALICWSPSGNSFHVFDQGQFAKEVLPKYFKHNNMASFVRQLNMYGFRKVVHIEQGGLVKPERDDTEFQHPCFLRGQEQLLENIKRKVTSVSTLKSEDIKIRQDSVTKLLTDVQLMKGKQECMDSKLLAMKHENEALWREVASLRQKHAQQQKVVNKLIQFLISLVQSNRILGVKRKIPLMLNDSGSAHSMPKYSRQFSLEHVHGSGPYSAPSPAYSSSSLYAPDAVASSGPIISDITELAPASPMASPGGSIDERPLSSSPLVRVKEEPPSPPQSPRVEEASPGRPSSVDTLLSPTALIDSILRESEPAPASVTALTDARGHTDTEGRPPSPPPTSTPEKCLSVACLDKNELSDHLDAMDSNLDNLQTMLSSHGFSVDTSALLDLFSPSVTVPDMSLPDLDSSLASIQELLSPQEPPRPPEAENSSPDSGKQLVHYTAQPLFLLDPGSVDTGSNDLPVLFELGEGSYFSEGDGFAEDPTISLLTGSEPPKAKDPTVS
# Sequence of ELF1 (P32519 whole entry): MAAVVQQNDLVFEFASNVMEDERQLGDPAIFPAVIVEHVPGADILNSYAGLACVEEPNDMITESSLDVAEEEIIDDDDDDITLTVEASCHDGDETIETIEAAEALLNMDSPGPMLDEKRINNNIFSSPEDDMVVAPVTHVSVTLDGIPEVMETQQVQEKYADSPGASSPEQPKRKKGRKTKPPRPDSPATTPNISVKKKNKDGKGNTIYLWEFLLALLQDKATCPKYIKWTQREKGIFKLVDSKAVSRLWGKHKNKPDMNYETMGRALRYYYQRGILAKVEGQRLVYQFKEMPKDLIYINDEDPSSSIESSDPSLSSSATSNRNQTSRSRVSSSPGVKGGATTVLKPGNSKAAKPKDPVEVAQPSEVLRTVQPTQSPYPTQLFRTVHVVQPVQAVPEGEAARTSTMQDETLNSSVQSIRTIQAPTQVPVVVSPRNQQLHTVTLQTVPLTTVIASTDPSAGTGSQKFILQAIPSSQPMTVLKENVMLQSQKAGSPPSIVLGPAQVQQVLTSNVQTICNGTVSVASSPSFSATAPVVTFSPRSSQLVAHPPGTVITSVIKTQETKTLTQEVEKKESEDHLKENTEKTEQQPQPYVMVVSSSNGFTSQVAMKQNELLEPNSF
# Sequence of ETV1 (P50549 whole entry): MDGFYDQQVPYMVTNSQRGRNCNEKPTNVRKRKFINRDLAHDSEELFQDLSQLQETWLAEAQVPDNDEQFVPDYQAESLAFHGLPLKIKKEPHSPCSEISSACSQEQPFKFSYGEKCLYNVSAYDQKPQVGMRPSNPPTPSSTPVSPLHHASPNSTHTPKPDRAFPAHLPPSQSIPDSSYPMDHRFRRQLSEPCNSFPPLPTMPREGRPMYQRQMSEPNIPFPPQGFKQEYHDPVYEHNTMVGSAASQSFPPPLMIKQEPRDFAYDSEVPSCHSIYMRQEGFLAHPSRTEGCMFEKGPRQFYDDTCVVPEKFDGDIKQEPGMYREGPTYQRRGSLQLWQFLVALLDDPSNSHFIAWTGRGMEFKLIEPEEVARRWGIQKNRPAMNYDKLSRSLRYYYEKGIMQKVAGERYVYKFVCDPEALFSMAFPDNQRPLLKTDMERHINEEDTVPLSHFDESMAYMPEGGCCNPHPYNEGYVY
# Sequence of ETV5 (P41161 whole entry): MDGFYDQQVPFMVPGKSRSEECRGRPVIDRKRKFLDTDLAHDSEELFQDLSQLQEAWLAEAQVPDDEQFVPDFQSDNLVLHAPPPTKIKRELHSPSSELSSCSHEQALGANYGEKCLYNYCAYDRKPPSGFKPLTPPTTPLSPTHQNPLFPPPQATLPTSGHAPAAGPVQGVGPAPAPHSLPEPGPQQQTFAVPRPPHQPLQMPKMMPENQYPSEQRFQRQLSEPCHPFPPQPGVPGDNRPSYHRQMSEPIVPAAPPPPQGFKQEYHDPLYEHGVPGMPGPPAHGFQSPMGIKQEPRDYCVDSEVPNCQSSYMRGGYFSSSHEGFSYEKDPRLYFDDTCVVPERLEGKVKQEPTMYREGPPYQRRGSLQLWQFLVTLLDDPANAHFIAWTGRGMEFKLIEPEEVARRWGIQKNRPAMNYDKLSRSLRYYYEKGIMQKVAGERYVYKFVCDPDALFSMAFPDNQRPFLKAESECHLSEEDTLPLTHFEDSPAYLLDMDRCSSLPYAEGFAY
sequence,measurement,setting,value
GTCTCG,binding signal,[1],"1.36 fold enrichment (6-mer frequency, TF over GST control)"
same,binding signal,[2],"1.37 fold enrichment (6-mer frequency, TF over GST control)"
same,binding signal,[3],"1.3 fold enrichment (6-mer frequency, TF over GST control)"
same,binding signal,[4],"1.26 fold enrichment (6-mer frequency, TF over GST control)"
same,binding signal,[5],"1.32 fold enrichment (6-mer frequency, TF over GST control)"
same,binding signal,[6],"1.28 fold enrichment (6-mer frequency, TF over GST control)"
same,binding signal,[7],"1.33 fold enrichment (6-mer frequency, TF over GST control)"
same,binding signal,[8],"1.43 fold enrichment (6-mer frequency, TF over GST control)"
same,binding signal,[9],"1.37 fold enrichment (6-mer frequency, TF over GST control)"
same,binding signal,[10],"1.3 fold enrichment (6-mer frequency, TF over GST control)"
same,binding signal,[11],"1.25 fold enrichment (6-mer frequency, TF over GST control)"
same,binding signal,[12],"1.55 fold enrichment (6-mer frequency, TF over GST control)"
same,binding signal,[13],"1.21 fold enrichment (6-mer frequency, TF over GST control)"
same,binding signal,[14],"1.43 fold enrichment (6-mer frequency, TF over GST control)"
same,binding signal,[15],"1.3 fold enrichment (6-mer frequency, TF over GST control)"
same,binding signal,[16],"1.03 fold enrichment (6-mer frequency, TF over GST control)"
same,binding signal,[17],"1.35 fold enrichment (6-mer frequency, TF over GST control)"
same,binding signal,[18],"1.06 fold enrichment (6-mer frequency, TF over GST control)"
same,binding signal,[19],"1.35 fold enrichment (6-mer frequency, TF over GST control)"
